Compounds without any hit were thinned out: in the full panel of roughly 79,000, 15% have a hit. The source made the active and inactive calls. No stated cut-off is given here; in the data, active means growth inhibition above about 70%; inactive means the rest.
Key:
[1] = NCI Yeast Anticancer Drug Screen. Data for the rad52 strain (AID 147);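 further: 0% = growth of vehicle-treated control cultures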; details: S. cerevisiae rad52 mutant growth inhibition, stronger effect = higher value
Procedure, shortened: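 The repair-mutant yeast strain was incubated with compounds, then growth was read and inhibition derived relative to vehicle.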

[2] = NCI Yeast Anticancer Drug Screen. Data for the wt1 strain (AID 149);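 further: 0% = growth of vehicle-treated wt1 cultures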; details: S. cerevisiae wt1 strain (SPY 50644) growth inhibition, stronger effect = higher value
Procedure, shortened: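 Using yeast strain wt1, compound-induced growth inhibition was determined against vehicle-treated cultures.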

[3] = NCI Yeast Anticancer Drug Screen. Data for the mgt1 strain (AID 153); details: S. cerevisiae mgt1 mutant growth inhibition, stronger effect = higher value
Procedure, shortened: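 Vehicle-normalized growth inhibition is determined in mgt1 yeast, a strain selected for a defined alteration in DNA repair or cell cycle control.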

[4] = NCI Yeast Anticancer Drug Screen. Data for the rad50 strain (AID 155);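 further: 0% = growth of vehicle-only cultures of the same strain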; details: S. cerevisiae rad50 strain growth inhibition, stronger effect = higher value
Procedure, shortened: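 Relative growth inhibition (compound vs vehicle) was measured in yeast with a defined repair-gene alteration.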

[5] = NCI Yeast Anticancer Drug Screen. Data for the mec2-1 strain (AID 157); details: S. cerevisiae mec2-1 strain, stronger effect = higher value
Procedure, shortened: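 Mutant yeast (mec2-1) grown with compound; growth inhibition relative to vehicle control reported.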

[6] = NCI Yeast Anticancer Drug Screen. Data for the rad14 strain (AID 159);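 further: 0% = growth of vehicle-treated control cultures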; details: S. cerevisiae rad14 strain growth inhibition, stronger effect = higher value
Procedure, shortened: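 Screen for anticancer potential: a yeast strain altered in DNA damage repair is grown with compound, and reduced growth is quantified against vehicle controls.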

[7] = NCI Yeast Anticancer Drug Screen. Data for the sgs1 mgt1 strain (AID 161);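 further: 0% = growth of cultures given vehicle only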; details: S. cerevisiae sgs1 mgt1 strain, stronger effect = higher value
Procedure, shortened: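 Percent growth inhibition was derived by comparing compound-exposed mutant yeast with vehicle-exposed cultures. The strain carries alterations in DNA damage repair.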

[8] = NCI Yeast Anticancer Drug Screen. Data for the CLN2oe strain (AID 163);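 further: 0% = growth of vehicle-only control cultures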; details: S. cerevisiae CLN2oe strain, stronger effect = higher value
Procedure, shortened: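 Compounds are applied to yeast harbouring a defined cell-cycle control change; reduced growth compared with vehicle-treated controls gives the value.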

[9] = NCI Yeast Anticancer Drug Screen. Data for the bub3 strain (AID 167); details: S. cerevisiae bub3 mutant strain, stronger effect = higher value
Procedure, shortened: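 Screening used yeast with an engineered genetic alteration affecting cell cycle control. Compound-exposed cultures were compared with vehicle cultures, and reduced growth was taken as inhibition.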

[10] = NCI Yeast Anticancer Drug Screen. Data for the wt2 strain (AID 169);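 further: 0% = growth of vehicle-treated yeast cultures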; details: S. cerevisiae wt2 strain growth inhibition, stronger effect = higher value
Procedure, shortened: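 Against vehicle-treated controls, the growth of yeast exposed to each compound was compared, and the inhibition was recorded.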

[11] = NCI Yeast Anticancer Drug Screen. Data for the mlh1 strain (AID 171);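 further: 0% = growth of vehicle-treated control cultures of the same strain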; details: S. cerevisiae mlh1 strain growth inhibition, stronger effect = higher value
Procedure, shortened: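 Measured: yeast growth. Reference: vehicle-treated controls. Organism: strain with a defined alteration affecting DNA damage repair or cell cycle control, treated with compound.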

[12] = NCI Yeast Anticancer Drug Screen. Data for the sgs1 strain (AID 173);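 further: 0% = growth of vehicle-only control cultures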; details: S. cerevisiae sgs1 mutant, stronger effect = higher value
Procedure, shortened: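 Each compound was added to cultures of the altered yeast strain. Growth was recorded, and inhibition was derived by comparison with vehicle controls.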

[13] = NCI Yeast Anticancer Drug Screen. Data for the mlh1 rad18 strain (AID 175); details: S. cerevisiae mlh1 rad18 strain growth inhibition, stronger effect = higher value
Procedure, shortened: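 Genetically defined yeast (DNA repair-deficient) exposed to compounds; growth inhibition determined relative to vehicle.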

[14] = NCI Yeast Anticancer Drug Screen. Data for the rad18 strain (AID 177); details: S. cerevisiae rad18 mutant growth inhibition, stronger effect = higher value
Procedure, shortened: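 Vehicle-treated cultures served as the baseline for scoring compound-induced growth inhibition in DNA-repair-mutant yeast.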

[15] = NCI Yeast Anticancer Drug Screen. Data for the rad50EPP+ strain (AID 151);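 further: 0% = growth of vehicle-treated control cultures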; details: S. cerevisiae rad50 mutant strain, stronger effect = higher value
Procedure, shortened: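 Vehicle-normalised growth inhibition; rad50EPP+ yeast strain, altered in DNA damage repair, compound-treated.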

[16] = NCI Yeast Anticancer Drug Screen. Data for the cln2 rad14 strain (AID 165);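 further: 0% = growth equal to vehicle treated cultures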; details: S. cerevisiae cln2 rad14 strain, stronger effect = higher value
Procedure, shortened: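 Readout is yeast growth inhibition versus vehicle-treated controls, using a strain with cln2 and rad14 alterations exposed to compound.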

[17] = at 5.0 µM (retest, dose inferred, filed as 0.5)
[18] = at 50.0 µM (retest, dose inferred, filed as 5.0)

Measured: growth inhibition

CC1=C(C(=O)NCc2ccccc2)C(c2ccccc2)C(C(=O)NCc2ccccc2)=C(C)N1
active: [1]; at 100.0 µM 85% | [2]; at 100.0 µM 89% | [3]; at 100.0 µM 97% | [4]; [18] 75% | [4]; at 50.0 µM 75.5% | [4]; at 100.0 µM 91% | [5]; [18] 81% | [5]; at 50.0 µM 93.3% | [5]; at 100.0 µM 94% | [6]; at 100.0 µM 92% | [7]; [18] 82% | [7]; at 50.0 µM 70.7% | [9]; [18] 84% | [9]; at 50.0 µM 87.8% | [9]; at 100.0 µM 94% | [10]; at 100.0 µM 91% | [11]; at 100.0 µM 96% | [12]; at 100.0 µM 93% | [13]; [18] 82% | [13]; at 50.0 µM 93.1% | [14]; at 100.0 µM 96%
inactive: [1]; at 1.2 µM -3% | [1]; at 3.7 µM -4% | [1]; at 11.0 µM -4% | [1]; at 33.0 µM -20% | [2]; at 1.2 µM 0% | [2]; at 3.7 µM -1% | [2]; at 11.0 µM -4% | [2]; at 33.0 µM 4% | [3]; at 1.2 µM -2% | [3]; at 3.7 µM -2% | [3]; at 11.0 µM -3% | [3]; at 33.0 µM 6% | [4]; at 1.2 µM -14% | [4]; at 3.7 µM 21% | [4]; [17] 2% | [4]; at 11.0 µM 22% | [4]; at 33.0 µM 36% | [5]; at 1.2 µM -1% | [5]; at 3.7 µM -4% | [5]; [17] 11% | [5]; at 11.0 µM -3% | [5]; at 33.0 µM 18% | [6]; at 1.2 µM 1% | [6]; at 3.7 µM 4% | [6]; at 11.0 µM 6% | [6]; at 33.0 µM 16% | [7]; [17] -1% | [8]; at 1.2 µM -5% | [8]; at 3.7 µM 1% | [8]; at 11.0 µM -2% | [8]; at 33.0 µM 4% | [8]; at 100.0 µM 63% | [9]; at 1.2 µM -1% | [9]; at 3.7 µM 1% | [9]; [17] 6% | [9]; at 11.0 µM 0% | [9]; at 33.0 µM 45% | [10]; at 1.2 µM -1% | [10]; at 3.7 µM 7% | [10]; at 11.0 µM -3% | [10]; at 33.0 µM 10% | [11]; at 1.2 µM -4% | [11]; at 3.7 µM -3% | [11]; at 11.0 µM -3% | [11]; at 33.0 µM 8% | [12]; at 1.2 µM -1% | [12]; at 3.7 µM -2% | [12]; at 11.0 µM 5% | [12]; at 33.0 µM 40% | [13]; [17] 4% | [14]; at 1.2 µM 2% | [14]; at 3.7 µM 3% | [14]; at 11.0 µM 7% | [14]; at 33.0 µM 60%

CC(C)OC(=O)c1ccc(CCc2cc(O)c(Br)cc2O)cc1
active: [1]; at 100.0 µM 79% | [2]; at 100.0 µM 98% | [15]; at 3.7 µM 80% | [15]; at 11.0 µM 94% | [15]; at 33.0 µM 97% | [15]; at 100.0 µM 94% | [4]; at 33.0 µM 98% | [4]; [18] 99% | [4]; at 50.0 µM 86.2% | [4]; at 100.0 µM 97% | [5]; [18] 99% | [5]; at 50.0 µM 91.2% | [5]; at 100.0 µM 87% | [6]; at 11.0 µM 75% | [6]; at 33.0 µM 96% | [6]; at 100.0 µM 92% | [8]; at 33.0 µM 92% | [8]; at 100.0 µM 95% | [16]; [18] 96% | [16]; at 50.0 µM 91.8% | [9]; at 33.0 µM 98% | [9]; [18] 91% | [9]; at 50.0 µM 88.9% | [9]; at 100.0 µM 92% | [10]; at 11.0 µM 95% | [10]; at 33.0 µM 98% | [10]; at 100.0 µM 95% | [11]; at 3.7 µM 70% | [11]; at 11.0 µM 71% | [11]; at 33.0 µM 72% | [11]; at 100.0 µM 94% | [12]; at 100.0 µM 95% | [13]; [18] 99% | [13]; at 50.0 µM 85.2% | [14]; at 33.0 µM 96% | [14]; at 100.0 µM 93%
inactive: [1]; at 1.2 µM 37% | [1]; at 3.7 µM 50% | [1]; at 11.0 µM 56% | [1]; at 33.0 µM 53% | [2]; at 1.2 µM 26% | [2]; at 3.7 µM 33% | [2]; at 11.0 µM 45% | [2]; at 33.0 µM 27% | [15]; at 1.2 µM 66% | [4]; at 1.2 µM 34% | [4]; at 3.7 µM 49% | [4]; [17] 27% | [4]; at 11.0 µM 66% | [5]; at 1.2 µM 6% | [5]; at 3.7 µM 20% | [5]; [17] 42% | [5]; at 11.0 µM 30% | [5]; at 33.0 µM 32% | [6]; at 1.2 µM 43% | [6]; at 3.7 µM 53% | [8]; at 1.2 µM -5% | [8]; at 3.7 µM 19% | [8]; at 11.0 µM 53% | [16]; [17] 1% | [9]; at 1.2 µM 22% | [9]; at 3.7 µM 22% | [9]; [17] 4% | [9]; at 11.0 µM 52% | [10]; at 1.2 µM 18% | [10]; at 3.7 µM 39% | [11]; at 1.2 µM 55% | [12]; at 1.2 µM 47% | [12]; at 3.7 µM 60% | [12]; at 11.0 µM 58% | [12]; at 33.0 µM 61% | [13]; [17] 45% | [14]; at 1.2 µM 20% | [14]; at 3.7 µM 24% | [14]; at 11.0 µM 59%

CC(C)C(C)/C=C\C(C)C1CCC2C3=CC=C4CC(O)CCC4(C)C3CCC21C (stereo not given)
active: [4]; [18] 84% | [4]; at 50.0 µM 83.2% | [5]; [17] 89% | [5]; [18] 99% | [16]; [17] 91% | [16]; [18] 95% | [9]; [17] 99% | [9]; [18] 99%
inactive: [1]; at 1.2 µM -1% | [1]; at 3.7 µM -2% | [1]; at 11.0 µM -1% | [1]; at 33.0 µM -1% | [1]; at 100.0 µM 17% | [2]; at 1.2 µM 2% | [2]; at 3.7 µM -1% | [2]; at 11.0 µM 0% | [2]; at 33.0 µM -3% | [2]; at 100.0 µM -3% | [3]; at 1.2 µM 0% | [3]; at 3.7 µM 3% | [3]; at 11.0 µM -1% | [3]; at 33.0 µM -9% | [3]; at 100.0 µM -4% | [4]; at 1.2 µM -1% | [4]; at 3.7 µM 5% | [4]; [17] 51% | [4]; at 11.0 µM -3% | [4]; at 33.0 µM -1% | [4]; at 100.0 µM 22% | [5]; at 1.2 µM 0% | [5]; at 3.7 µM 0% | [5]; at 11.0 µM -2% | [5]; at 33.0 µM -1% | [5]; at 50.0 µM 44.5% | [5]; at 100.0 µM -17% | [6]; at 1.2 µM -1% | [6]; at 3.7 µM 6% | [6]; at 11.0 µM 1% | [6]; at 33.0 µM -2% | [6]; at 100.0 µM 27% | [7]; [17] 17% | [7]; [18] 48% | [7]; at 50.0 µM 66.7% | [16]; at 50.0 µM 35.4% | [9]; at 1.2 µM -1% | [9]; at 3.7 µM 3% | [9]; at 11.0 µM -2% | [9]; at 33.0 µM -10% | [9]; at 50.0 µM 42% | [9]; at 100.0 µM 32% | [10]; at 1.2 µM 0% | [10]; at 3.7 µM 1% | [10]; at 11.0 µM 1% | [10]; at 33.0 µM 1% | [10]; at 100.0 µM 14% | [11]; at 1.2 µM -1% | [11]; at 3.7 µM -3% | [11]; at 11.0 µM -5% | [11]; at 33.0 µM -11% | [11]; at 100.0 µM 10%

Source: PubChem BioAssay (NCI)
